Only some compounds are listed: those with a hit (about 11% of all), similar ones and a draw of the others.
Pf growth 48h: inhibits P. falciparum growth in the first generation, 48 h. P. falciparum luciferase growth in erythrocytes, 48 h. Potency, µM (highest dose often 28.7 µM), hits mostly inhibitors. actives 5.9% (n = 310,000). AID 504832
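Parasite viability was followed by luminescence of a genomically integrated firefly luciferase. Cultures held 0.1% parasitemia at 2% hematocrit (final), incubated under 5% CO2 at 37 C.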
Sm TGR inh: S. mansoni TGR enzyme inhibition; Potency, µM (highest dose often 114 µM), most hits filed as inhibitors; purified TGR, DTNB reduction, TNB absorbance 405 nm; Q962Y6; actives 3% (n = 360,000); also: nearly all actives have a fitted effect of over 60% in size
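Kinetic colorimetric format: TGR-catalysed, NADPH-driven DTNB reduction monitored via TNB absorbance. Enzyme dispensed at 20 nM; compound exposure 15 min at room temperature before reaction start.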
Pf growth 96h: P. falciparum growth inhibition at 96 hour, primary screen for plastid delayed-death inhibitors. P. falciparum luciferase reporter growth, 96 h. Potency, µM (highest dose often 28.7 µM), usual class: inhibitors. actives 6.9% (n = 320,000). AID 504834
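Two-generation exposure (96 h) targets delayed-death phenotype. Reporter parasites carrying integrated firefly luciferase, in red cells at 2% hematocrit and 0.05% parasitemia final, kept at 37 C, 5% CO2; luminescence loss indicates inhibition.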
NS1 inh: influenza NS1 inhibition; Potency, µM (series often up to 46.1 µM); actives 0.4% (n = 270,000); AID 2326; calls by dose curve; also: actives are rising curves; nearly all actives have a fitted effect of over 50% in size
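Growth recovery, yeast-based: influenza A NS1 expressed in S. cerevisiae causes slow growth, and suppressors are detected by OD600. The parent strain without NS1 is used as positive control.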
AMA1-RON2 inh: AMA1-RON2 (P. falciparum) interaction inhibition; AID 720542; actives 0.2% (n = 360,000); AlphaScreen AMA1-biotinylated RON2 peptide binding; Potency, µM (titrated, usually from 58.2 µM), most hits filed as inhibitors; also: nearly all actives have a fitted effect of over 45% in size
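AMA1 (3D7) with his tag at 25 nM final met compounds first, then biotinylated RON2 peptide at 25 nM; detection used donor plus acceptor beads, 10 µg/mL apiece, read by AlphaScreen after 30 min at room temperature.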
Large screens that a line does not name were inactive. Unless noted, calls follow the shape of the dose curve; as a rule, active = well fitted curve in the direction sought with a large enough effect; inconclusive = small, poorly fitted or top-dose-only effect, or another doubt; inactive = no such curve, though single readings can be large; an effect the other way counts as inactive or inconclusive.

Cc1ccc(C(=O)C(C)N(C(=O)c2ccc(Cl)cc2Cl)N2C(=O)CCCC2=O)cc1 (stereo unspecified)	Pf growth 96h 11.7µM (no result: Sm TGR inh)
N#Cc1ccc(C(=O)OCC(=O)N2CCCCCC2)cc1	none (no result: NS1 inh)
Cc1nnc(-c2ccccc2)c(=O)n1/N=C/c1c(O)ccc2ccccc12	Pf growth 48h inconclusive, Pf growth 96h 4.15µM
C=C[C@@H]1CN2CC[C@H]1CC2[C@H](O)c1ccnc2ccccc12 (stereo partly specified)	none (no result: Pf growth 48h, Sm TGR inh, Pf growth 96h, AMA1-RON2 inh)
CCCc1nn2c(=O)cc(COc3ccc(/C=C(\C#N)C(=O)Nc4ccccc4)cc3)nc2s1	none (no result: Pf growth 48h, Pf growth 96h, NS1 inh, AMA1-RON2 inh)
O=C(COC(=O)C1CCCC1)NCc1ccc(Cl)cc1	none (no result: NS1 inh)
O=[N+]([O-])c1cc(/C=N\Nc2nc(-c3ccccc3)cs2)ccc1O	Pf growth 48h 11.7µM (no result: NS1 inh)
O=C(CCCN1CCC(O)(c2cccc(C(F)(F)F)c2)CC1)c1ccc(F)cc1	Pf growth 48h 8.3µM, Pf growth 96h 5.9µM
COc1ccc(N2CC(NC(=O)COc3cccc(C)c3)CC2=O)cc1OC (stereo unspecified)	none (no result: Pf growth 48h, Pf growth 96h, NS1 inh, AMA1-RON2 inh)
O=C(c1cc2nc(-c3ccc(Cl)cc3)cc(C(F)(F)F)n2n1)N1CCOCC1	Pf growth 96h 10µM
COc1cc(/C=C/C(=O)OCC(=O)N2CCCc3ccccc32)ccc1OC(F)F	none (no result: NS1 inh)
Cc1ccc(C#CC[N+](C)(C)CC#Cc2ccccc2)cc1	Pf growth 48h 2.3µM, Pf growth 96h 5.9µM (no result: Sm TGR inh)
Cc1cccc(NC(=O)COc2ccccc2C(=O)NC(C)c2ccccc2)c1 (stereo unspecified)	Sm TGR inh inconclusive, Pf growth 96h 9.3µM
O=[N+]([O-])c1cc(Br)ccc1C[n+]1ccccc1	none (no result: Pf growth 48h, Sm TGR inh, Pf growth 96h, NS1 inh)
CCOC(=O)C1=C(O)/C(=C/c2ccc(-c3ccccc3C(=O)O)o2)SC1=Nc1ccc(OC)cc1	Sm TGR inh inconclusive
COc1cccc(CN2CCN(c3cccc(C(F)(F)F)c3)CC2)c1OC	AMA1-RON2 inh inconclusive (no result: Pf growth 96h)
CC(C)(C)C(=O)N1CCN(c2ccc([N+](=O)[O-])c(-n3nc(-c4ccccc4)c4ccccc4c3=O)c2)CC1	Pf growth 48h 5.2µM, Pf growth 96h 9.3µM, NS1 inh inconclusive
CC1=C(C#N)C(=O)N(C2CCS(=O)(=O)C2)C(=O)/C1=C\c1ccc(C)o1 (stereo unspecified)	Sm TGR inh 16µM (no result: AMA1-RON2 inh)
CN(C)S(=O)(=O)c1ccc2c(c1)C(=O)c1cc(S(=O)(=O)N(C)C)ccc1CC2	Pf growth 96h inconclusive (no result: NS1 inh, AMA1-RON2 inh)
Cc1ccc(S(=O)(=O)N2CCN(C)CC2)cc1[N+](=O)[O-]	none
COc1cc(/C=N/Nc2cc(C)nc(NS(=O)(=O)c3ccc(C)cc3)n2)ccc1O	none
CC(C)(C)OC(=O)N1CCC(c2c(C(=O)NCC3CCN(C4CCCC4)C3)cnn2-c2ccccc2)CC1 (stereo unspecified)	Pf growth 48h 3.7µM
Cc1cccc(NC(=O)c2ncn3c2C(=O)N(C)CC3)c1	none (no result: Pf growth 48h, Sm TGR inh, Pf growth 96h, NS1 inh)
Cc1ccccc1Nc1nnc(-c2ccc(C)c(S(=O)(=O)NCC3CCCO3)c2)c2ccccc12 (stereo unspecified)	none (no result: Pf growth 48h, Pf growth 96h, NS1 inh, AMA1-RON2 inh)
CCCCn1c(N)c(N(CCC(C)C)C(=O)c2cccc(-n3cnnn3)c2)c(=O)[nH]c1=O	none (no result: NS1 inh)
N/C(=C\C(=O)c1cc(Cl)ccc1O)C(Cl)(Cl)Cl	Pf growth 48h 2.94µM, Sm TGR inh inconclusive, Pf growth 96h 10.4µM
COc1ccc2occ(CC(=O)Nc3ccc(S(=O)(=O)Nc4nccc(C)n4)cc3)c2c1	none (no result: Pf growth 48h, Pf growth 96h, NS1 inh, AMA1-RON2 inh)
CCN1CCN(c2ccc(N3CCN(S(=O)(=O)c4ccc(C)c([N+](=O)[O-])c4)CC3)nn2)CC1	Pf growth 48h 13.1µM, Pf growth 96h 0.928µM (no result: NS1 inh)
COCCCCC(=NOCCN)c1ccc(C(F)(F)F)cc1	Pf growth 48h inconclusive (no result: Sm TGR inh, NS1 inh, AMA1-RON2 inh)
N#Cc1ccccc1COC(=O)c1cccc(S(=O)(=O)N2CCCC2)c1	none (no result: Pf growth 48h, Sm TGR inh, Pf growth 96h, NS1 inh)
N#CC(CO)(Cc1ccc(OC(F)F)cc1)c1nc2ccccc2[nH]1 (stereo unspecified)	Pf growth 96h inconclusive
NS(=O)(=O)c1ccc(N2CCN(CCOc3ccc(Cl)cc3)CC2)nc1	none
CC(C)c1ccc(/C=C2\SC(N3CCCC3)=NC2=O)cc1	Pf growth 48h inconclusive, Pf growth 96h 3.7µM
COc1ccc(C2c3[nH]c4ccccc4c3C[C@H]3C(=O)N(C4CCN(Cc5ccccc5)CC4)CC(=O)N23)c(OC)c1 (stereo partly specified)	Pf growth 48h 0.828µM, Pf growth 96h 1.04µM
CCCCn1c(NC(=O)c2ccco2)c(S(=O)(=O)c2ccc(C)cc2)c2nc3ccccc3nc21	Pf growth 48h inconclusive, Sm TGR inh inconclusive, Pf growth 96h inconclusive
CCn1cc(C(=O)N2CCc3ccccc32)c(=O)c2cc(S(=O)(=O)N(C)C3CCCCC3)ccc21	Pf growth 48h 11.7µM, Pf growth 96h inconclusive, NS1 inh inconclusive
O=C1C(c2ccccc2)=[N+]([O-])c2ccccc21	Pf growth 48h 0.66µM, Sm TGR inh inconclusive, Pf growth 96h 0.37µM, AMA1-RON2 inh 13µM (no result: NS1 inh)
Cc1ccccc1C(=O)N1CCN(c2ccc([N+](=O)[O-])c(NCc3ccco3)c2)CC1	Pf growth 48h 13µM, Pf growth 96h inconclusive
COCC(=O)N1C[C@H]2CON(C)[C@H]2C[C@H]1c1cccc(-c2ccc(C#N)cc2)c1	none (no result: Pf growth 48h, Sm TGR inh, Pf growth 96h, NS1 inh)
Cc1ccc(C(=O)N2CCN(C)CC2)cc1S(=O)(=O)N1CCCCCC1	Pf growth 96h 2.3µM
CCN1C(=O)/C(=C/c2cccs2)SC1=Nc1ccc(OC)cc1	Pf growth 96h 4.7µM
CC1CCCCC1NC(=O)CO/N=C/c1ccccc1OC(F)F (stereo unspecified)	none
COc1ccc(C2NCc3ccccc3-n3cccc32)cc1 (stereo unspecified)	AMA1-RON2 inh inconclusive (no result: Pf growth 48h)
CCc1ccc(-n2nc3cc(C)c(N)cc3n2)cc1	Pf growth 96h 13.1µM, NS1 inh inconclusive
COc1ccc(-n2c(/C=C/c3ccc4c(c3)OCO4)nc3ccccc3c2=O)cc1	Pf growth 48h inconclusive, Pf growth 96h 9.3µM
CCCn1c2ccccc2c2cnn(CC(=O)NC(CCSC)C(=O)OC)c(=O)c21 (stereo unspecified)	none (no result: Pf growth 48h, Pf growth 96h, NS1 inh, AMA1-RON2 inh)
CCCN(C(=O)COC(=O)c1nc2nccc(C)n2n1)C1CCS(=O)(=O)C1 (stereo unspecified)	none (no result: Pf growth 48h, Sm TGR inh, Pf growth 96h, NS1 inh)
COCCOC(=O)C1=C(N)Oc2c(oc(CO)cc2=O)C1c1c(F)cccc1Cl (stereo unspecified)	Pf growth 96h 4.7µM (no result: Pf growth 48h)
Cc1ccc(C(=O)Nc2ccc3oc(-c4ccccc4C)nc3c2)cc1	none (no result: Pf growth 48h, Pf growth 96h, NS1 inh, AMA1-RON2 inh)
